Rows were chosen to be rich in hits. Some 2.3% of all compounds tested hit in one or more screens of this group.
DNA Pol III inh – qHTS Assay for Inhibitors of DNA Polymerase III Holoenzyme System; reconstituted DNA polymerase III holoenzyme replication, biochemical; Potency, µM (titrated, usually from 57.1 µM), without a hit: at the top dose activity change, negative = inhibition; 71,000 tested, 0.25% active; AID 603, 2007; also: potency is read from the fitted curve at half-maximal effect; % is scaled to controls: 0 for no effect and ±100 for the full control effect
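Reconstituted *E. coli* holoenzyme (0.35 nM Pol III, 1 nM beta, 154 nM SSB, 2 nM primase) was preincubated with compound for 15 min at RT. Synthesis on 1.4 nM ssM13Gori ran 35 min, then was stopped with PicoGreen/EDTA and read as dsDNA fluorescence.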
TsaE inh – qHTS Assay for Inhibitors of YjeE; Potency, µM; purified YjeE enzyme, qHTS inhibition assay; tRNA threonylcarbamoyladenosine biosynthesis protein TsaE (Escherichia coli (strain …; 71,000 tested, 0.05% active
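Fluorescence polarization of a BODIPY Texas Red–ADP probe (2 uM) bound to purified YjeE (10 uM) was read after 15 min room-temperature incubation with compounds. Loss of polarization marks inhibitors; ADP serves as titrated control.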
Hsp90 Hop PPI – qHTS Assay for Disrupters of an Hsp90 Co-Chaperone Interaction. Hsp90 C-terminal peptide / TPR2A (Hop) interaction, human. AlphaScreen TPR2A-His6 binding biotin-Hsp90 C-terminal peptide. Potency, µM (series often up to 57 µM), inactives show top-dose activity change, negative = inhibition. 71,000 tested, 0.44% active. AID 595, 2007; active = well fitted curve in either direction with a large enough effect; inconclusive = small, poorly fitted or top-dose-only effect, or another doubt; also: potency is read from the fitted curve at half-maximal effect; % is scaled to controls: 0 for no effect and ±100 for the full control effect
BRCT inh red – qHTS Assay for Inhibitors of BRCT-Phosphoprotein Interaction (Red Fluorophore). Breast cancer type 1 susceptibility protein (Homo sapiens), P38398. BRCT-phosphopeptide binding, red fluorescence polarization. Potency, µM (top dose mostly 76.9 µM), for inactives: at the top dose activity change, negative = inhibition, usual class: inhibitors. 75,000 tested, 0.03% active. AID 892, 2007; also: % is scaled to controls: 0 for no effect and ±100 for the full control effect
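Rhodamine-labelled pBACH1 10-mer (100 nM) bound to BRCT domain (100 nM) at pH 7.3; compounds incubated 12 min room temperature, polarization read. Free peptide defines full inhibition; unlabelled decapeptide titrated as control.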
Tau filament bind – qHTS Assay for Tau Filament Binding; Microtubule-associated protein tau (Homo sapiens), P10636; recombinant tau filaments, thioflavin S fluorescence, 15 h; filaments grown with octadecylsulfate alongside compound; Potency, µM (series often up to 57.1 µM), for inactives: at the highest dose activity change, negative = inhibition; 71,000 tested, 2% active;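 also: potency is read from the fitted curve at half-maximal effect; % is scaled to controls: 0 for no effect and ±100 for the full control effect; actives lower thioflavin S fluorescence by blocking filaments or displacing dye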
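Read-out: ThS fluorescence, 450 nm excitation/510 nm emission; lower signal marks blocked filament formation or displaced dye. Tau at 1 uM with 30 uM ODS, 10 uM ThS, 5 mM DTT, 100 mM NaCl, 10 mM HEPES pH 7.4; 15 h, 37 C.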
BRCT inh green – qHTS Assay for Inhibitors of BRCT-Phosphoprotein Interaction (Green Fluorophore) | BRCA1 BRCT-phosphopeptide binding, green fluorescence polarization | Potency, µM (top dose mostly 76.9 µM), for the others: at the top dose activity change, negative = inhibition, most hits filed as inhibitors | 75,000 tested, 0.05% active;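 also: potency is read from the fitted curve at half-maximal effect; plate controls were peptide without protein for full effect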
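Fluorescence polarization: His-tagged BRCT (~35 kDa BRCA1 C-terminus, 250 nM) bound to 100 nM fluorescein-labeled phosphorylated 10-aa BACH1 peptide, pH 7.3 phosphate buffer with DTT and Tween 20. Compounds incubated 12 min at room temperature; inhibition read as lowered polarization.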
Starred values were filed as active, the others as inactive; i = inactive; ? = inconclusive; . = no result shown; ! = not active in a repeat; [ ] = dose if it differs, or a comment. Unless noted, calls follow the shape of the dose curve; as a rule, active = well fitted curve in the direction sought with a large enough effect; inconclusive = small, poorly fitted or top-dose-only effect, or another doubt; inactive = no such curve, though single readings can be large; an effect the other way counts as inactive or inconclusive.

SMILES	DNA Pol III inh	TsaE inh	Hsp90 Hop PPI	BRCT inh red	Tau filament bind	BRCT inh green
OCCN1CCN(c2ncnc3nc[nH]c23)CC1	1%	i	-5%	1%	25µM*	1%
Cc1c(N=c2c(=O)c3ccccc3c2=O)c(=O)n(-c2ccccc2)n1C	-10%	i	-7%	0%	16µM*	-2%
COc1cc(C2c3c(oc4ccc(C)cc4c3=O)C(=O)N2c2cc(C)ccn2)cc(OC)c1OC (stereo not drawn)	-1%	i	2%	-2%	-11%	0%
CCCCCSc1nnc2c(n1)OC(C)N(C(C)=O)c1ccccc1-2 (stereo not drawn)	-4%	i	-4%	-2%	25µM*	-17%
O=C(Cc1cccs1)Nc1cccc(C(=O)Nc2ccco2)c1	3%	i	-3%	0%	3%	1%
CCC[C@@H]1C[C@@]1(CCC)C(NC(=O)c1ccccc1)c1cccc(Cl)c1 (stereo partly drawn)	-4%	i	-9%	1%	60%	-1%
COC(=O)C1=C(C)NC(C)=C(C(=O)OCCN(C)Cc2ccccc2)[C@@H]1c1cccc([N+](=O)[O-])c1	-3%	i	-27%	-3%	32µM*	2%
CCCCCCCC/C=C\CCCCCCCC(=O)O	-3%	i	3%	-11%	32µM*	-1%
O=S1(=O)N[C@H]2CC[C@@H]3NS(=O)(=O)N[C@H]4CC[C@H](N1)N4S(=O)(=O)N23	-7%[11.4 µM]	i	-3%[11 µM]	1%[15.4 µM]	3.2µM*	-1%[15.4 µM]
CCc1nc(N2CCN(C(=O)c3ccco3)CC2)c2oc3ccccc3c2n1	-3%	i	-3%	-1%	19%	6%
COc1cc(-c2ccc(N=Nc3ccc4c(S(=O)(=O)O)cc(S(=O)(=O)O)c(N)c4c3O)c(OC)c2)ccc1N=Nc1ccc2c(S(=O)(=O)O)cc(S(=O)(=O)O)c(N)c2c1O	2.5µM*	50µM*	4µM*!	?	13µM*	40µM*!
[Cl][In]([Cl])[Cl]	32µM*	?	-1%	-2%	4%	-1%
Brc1ccc(-c2nn3c(-c4ccco4)nnc3s2)o1	25µM*	i	-9%	-11%	-8%	-11%
CN(C)c1ccc(-c2nn3c(-c4ccncc4)nnc3s2)cc1	-11%	i	-2%	1%	-9%	-3%
O=c1c2ccccc2sc2nc(C3CCCCC3)n(Cc3ccco3)c(=O)c12	-4%	i	-7%	-1%	10µM*	-3%
Cc1ccc(NC(=O)CN2CC(C)SC2=NC2CCCCC2)cc1 (stereo not drawn)	-9%	i	-4%	0%	13µM*	1%
COc1ccc(C(NC(C)=O)c2ccc3cccnc3c2O)c(OC)c1 (stereo not drawn)	-4%	i	16µM*	1%	-14%	2%
O=C(O)CSc1cc(-c2ccccc2)nc2ccccc12	8%[11.4 µM]	i	-2%[11 µM]	1%[15.4 µM]	-2%[11.4 µM]	0%[15.4 µM]
CC(C)CN1CCCC2(CCN(C(=O)c3ccco3)CC2)C1	4%	i	-7%	0%	5%	3%
Cc1cc(C)c2nc(N3CCCC(C(=O)N4CCC(C(N)=O)CC4)C3)sc2c1 (stereo not drawn)	-6%	i	-6%	0%	96%	-5%
O=C(Nc1cccc(N2CCCC2)c1)c1cccs1	-3%	i	-17%	-2%	13µM*	-1%
COc1ccc(CCNc2cc(=O)[nH]c(N)n2)cc1	-8%	i	-4%	0%	16µM*	-2%
C#CCCCO/N=C1/C[C@@H](O)[C@@H](O)[C@@H]2[C@@H]3C(=O)N(CCC(=O)OCC)C(=O)[C@H]3CC[C@@H]12	.	.	.	-1%[15.4 µM]	.	-1%[15.4 µM]
CC(=O)OCC1OC(Oc2cc(OC(C)=O)c3c(=O)cc(-c4ccc(OC(C)=O)c(OC(C)=O)c4)oc3c2)C(OC(C)=O)C(OC(C)=O)C1OC(C)=O (stereo not drawn)	.	.	.	0%	.	1%
O=C(CCS(=O)(=O)c1cccc2nonc12)N1CCCc2ccccc21	-3%	i	-7%	-2%	-2%	-2%
SMILES	DNA Pol III inh	TsaE inh	Hsp90 Hop PPI	BRCT inh red	Tau filament bind	BRCT inh green
COC(=O)C/C=C\[C@@H](C)[C@@H](CO)NS(=O)(=O)c1ccc(C)cc1	.	.	.	1%[15.4 µM]	.	-2%[15.4 µM]
Cc1nn(-c2ccc(S(=O)(=O)O)cc2)c(O)c1N=Nc1ccc(-c2ccc(N=Nc3ccc4c(S(=O)(=O)O)cc(S(=O)(=O)O)c(N)c4c3O)c(O)c2)cc1O.[Cu].[Cu]	1.3µM*	?	-16%[11 µM]	2.5µM*	-22%[11.4 µM]	6.3µM*
FC(F)(F)c1cccc(Cl)c1	-8%	i	1%	0%	-8%	0%
Cc1cc(O)c2c(c1)C(=O)c1cc(O)cc(O)c1C2=O	-17%	i	5µM*!	-2%	2.5µM*	3%
On1onc2c3cc(-c4ccccc4)nc3ccc21	-8%	i	-28%	0%	13µM*	1%
N#CCc1ccccc1[N+](=O)[O-]	4%	i	-2%	0%	-2%	-1%
CCc1c(C)[nH]c2c1C(=O)[C@H](CN1CCOCC1)CC2	-6%[25.6 µM]	i	-4%[26 µM]	-1%[34.4 µM]	-10%[25.6 µM]	-3%[34.4 µM]
CC(=O)Nc1ccc2c(c1)/C(=C/c1ccc([N+](C)(C)C)cc1)c1ccccc1-2	-14%[11.4 µM]	i	-5%[11 µM]	-1%[15.4 µM]	3.2µM*	0%[15.4 µM]
CCc1nc2oc3cc(OC)ccc3c(=O)c2c(=O)n1Cc1ccco1	-7%	i	-9%	-1%	-10%	2%
FC(F)(F)c1cc(-c2ccccc2)nc(NCC2CCCO2)n1 (stereo not drawn)	1%	i	32µM*	-1%	-25%	-3%
CN(C)c1ncc2nc(-c3cccs3)c(=O)n(C)c2n1	-7%	i	-11%	1%	i	0%
CCCn1c(=N)c(C(=O)NCC2CCCO2)cc2c(=O)n3cccc(C)c3nc21 (stereo not drawn)	-11%	i	-8%	0%	-14%	2%
Cc1ccc(N(CC(=O)Nc2cccc(C)c2)S(=O)(=O)c2cccc3nonc23)cc1	0%	i	-11%	0%	16µM*	12%
CSC(=N)N	-1%	i	0%	0%	-12%	0%
CO[C@@]12C[C@@H](COC(=O)c3cncc(Br)c3)CN(C)[C@H]1Cc1cn(C)c3cccc2c13	-4%	i	10µM*!	-2%	?	-3%
